In the supplement of paper PMC4962491:
± gives the standard deviation of the averaged measurements.

Tested on: FaDu
Experiment: mitochondrial oxygen consumption rate normalised to cell number, Z score vs plate DMSO wells; higher = higher oxygen consumption (negative = OCR reduction)
Conditions: treatment time 24 h, assay medium: 5 mM glucose, 5 mM pyruvate, 4 mM glutamine
Method: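 Secondary screen: FaDu cells were incubated 24 h with the top 130 primary hits at 0.08, 0.4, 2 or 10 uM. Mitochondrial-specific OCR (basal minus antimycin A) was measured on a Seahorse XF96 in medium with 5 mM glucose, 5 mM pyruvate and 4 mM glutamine and normalised to Hoechst cell number. OCR score = (OCR - mean of plate DMSO wells) / SD of plate DMSO wells. Three repeats.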
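Note: compound exposure in DMEM (4 mM L-glutamine, 5 mM glucose), antimycin A injected at 2 µM after the basal reading and its residual OCR subtracted from basal.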

Question: Which “mitochondrial oxygen consumption rate normalised” value (0.08 µM) does the source give for `CC(=O)Oc1ccc(Cl)c2cccnc12` here?
Answer: 1.68 ± 0.74

Question: What about the “mitochondrial oxygen consumption rate normalised” value (0.4 µM) of the same compound?
Answer: 1.4 ± 1.5

Question: And the “mitochondrial oxygen consumption rate normalised” value (2 µM)?
Answer: 1.41 ± 0.58

Question: What about the “mitochondrial oxygen consumption rate normalised” value (10 µM) of the same compound?
Answer: -4.99 ± 1.8

Question: For `COc1cc([C@@H]2c3cc4c(cc3[C@H](O)[C@H]3COC(=O)[C@H]23)OCO4)cc(OC)c1OC`, which “mitochondrial oxygen consumption rate normalised” value (0.08 µM) is on record?
Answer: -0.539 ± 1.6

Question: And the “mitochondrial oxygen consumption rate normalised” value (0.4 µM)?
Answer: -0.043 ± 0.98

Question: And the “mitochondrial oxygen consumption rate normalised” value (2 µM)?
Answer: 0.427 ± 0.56

Question: And the “mitochondrial oxygen consumption rate normalised” value (10 µM)?
Answer: -0.617 ± 1.2

Question: `COc1ccc(Cc2nccc3cc(OC)c(OC)cc23)cc1OC` was tested. Which “mitochondrial oxygen consumption rate normalised” value (0.08 µM) did it give?
Answer: 0.452 ± 1

Question: And the “mitochondrial oxygen consumption rate normalised” value (0.4 µM)?
Answer: 1.06 ± 1.4

Question: And the “mitochondrial oxygen consumption rate normalised” value (2 µM)?
Answer: 0.739 ± 0.59

Question: And the “mitochondrial oxygen consumption rate normalised” value (10 µM)?
Answer: -0.208 ± 3.2

Question: With `C=C1C[C@@H]2[C@H](CC[C@]3(C)C(=O)CC[C@@H]23)[C@@]2(C)C=CC(=O)C=C12` as the compound, how does the “mitochondrial oxygen consumption rate normalised” value (0.08 µM) read?
Answer: -0.364 ± 0.53

Question: What about the “mitochondrial oxygen consumption rate normalised” value (0.4 µM) of the same compound?
Answer: 1.24 ± 0.73

Question: And the “mitochondrial oxygen consumption rate normalised” value (2 µM)?
Answer: -0.149 ± 1

Question: And the “mitochondrial oxygen consumption rate normalised” value (10 µM)?
Answer: 0.548 ± 0.94

Question: What does the source list for `CC[C@H]1CN2CCc3cc(OC)c(OC)cc3[C@@H]2C[C@@H]1C[C@H]1NCCc2cc(OC)c(OC)cc21`?
Answer: mitochondrial oxygen consumption rate normalised (0.08 µM): -2.43 ± 0.17; mitochondrial oxygen consumption rate normalised (0.4 µM): -3.08 ± 0.73; mitochondrial oxygen consumption rate normalised (2 µM): -9.68 ± 0.42; mitochondrial oxygen consumption rate normalised (10 µM): -11.8 ± 0.41

Question: How did the “mitochondrial oxygen consumption rate normalised” value (0.08 µM) turn out when `O=c1[nH]c2ccccc2n1C1CCN(CCCC(c2ccc(F)cc2)c2ccc(F)cc2)CC1` was run?
Answer: 0.0686 ± 1.5

Question: And the “mitochondrial oxygen consumption rate normalised” value (0.4 µM)?
Answer: 0.719 ± 0.8

Question: And the “mitochondrial oxygen consumption rate normalised” value (2 µM)?
Answer: -0.247 ± 1

Question: And the “mitochondrial oxygen consumption rate normalised” value (10 µM)?
Answer: -2.41 ± 0.47

Question: How did the “mitochondrial oxygen consumption rate normalised” value (0.08 µM) turn out when `S=C=NCc1ccccc1` was run?
Answer: 0.549 ± 1.3

Question: And the “mitochondrial oxygen consumption rate normalised” value (0.4 µM)?
Answer: 1.06 ± 1.3

Question: What about the “mitochondrial oxygen consumption rate normalised” value (2 µM) of the same compound?
Answer: 0.157 ± 2.2

Question: `CC(=O)O[C@H]1C[C@H](O[C@H]2[C@@H](O)C[C@H](O[C@H]3[C@@H](O)C[C@H](O[C@H]4CC[C@@]5(C)[C@H](CC[C@@H]6[C@@H]5C[C@@H](O)[C@]5(C)[C@@H](C7=CC(=O)OC7)CC[C@]65O)C4)O[C@@H]3C)O[C@@H]2C)O[C@H](C)[C@H]1O[C@@H]1O[C@H](CO)[C@@H](O)[C@H](O)[C@H]1O` was tested. Which “mitochondrial oxygen consumption rate normalised” value (0.08 µM) did it give?
Answer: -0.88 ± 0.81

Question: What about the “mitochondrial oxygen consumption rate normalised” value (0.4 µM) of the same compound?
Answer: -3.22 ± 1.3

Question: With `CCN1C[C@]2(COC)[C@H](O)C[C@H](OC)[C@@]34[C@@H]5C[C@@]6(O)[C@H](OC(=O)c7ccccc7)[C@@H]5[C@@](OC(C)=O)([C@@H]([C@H](OC)[C@H]23)[C@@H]14)[C@@H](O)[C@@H]6OC` as the compound, how does the “mitochondrial oxygen consumption rate normalised” value (0.08 µM) read?
Answer: -1.27 ± 0.64

Question: What about the “mitochondrial oxygen consumption rate normalised” value (0.4 µM) of the same compound?
Answer: 0.916 ± 0.68

Question: What about the “mitochondrial oxygen consumption rate normalised” value (2 µM) of the same compound?
Answer: -0.205 ± 0.67

Question: And the “mitochondrial oxygen consumption rate normalised” value (10 µM)?
Answer: -1.19 ± 2.6

Question: What does the source list for `CCCCCCCCCCCCCCCC[n+]1ccccc1`?
Answer: mitochondrial oxygen consumption rate normalised (0.08 µM): -1.4 ± 1.2; mitochondrial oxygen consumption rate normalised (0.4 µM): -7.98 ± 1.3; mitochondrial oxygen consumption rate normalised (2 µM): -12.98 ± 0.12

Question: With `CC(C)[N+](C)(CCC(C(N)=O)(c1ccccc1)c1ccccc1)C(C)C` as the compound, how does the “mitochondrial oxygen consumption rate normalised” value (0.08 µM) read?
Answer: -0.746 ± 1.7

Question: And the “mitochondrial oxygen consumption rate normalised” value (0.4 µM)?
Answer: 0.934 ± 0.43

Question: And the “mitochondrial oxygen consumption rate normalised” value (2 µM)?
Answer: 0.355 ± 1.3

Question: What about the “mitochondrial oxygen consumption rate normalised” value (10 µM) of the same compound?
Answer: -0.361 ± 2
